About 3,300 (0.97%) of roughly 340,000 compounds were called active.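 The calls were made as follows: active = inhibition above the mean over all tested compounds plus 3 SD (cut at about 30% in these data); inactive = the rest.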 Many of the other results were omitted from the sample, so actives are more common in it than they were.
The compounds below were run against Platelet-activating factor acetylhydrolase 2, cytoplasmic (Homo sapiens) (UniProt Q99487) (assay: inhibition of cytoplasmic PAF acetylhydrolase 2 – biochemical, fluorescence polarization, human, primary screen (AID 492956;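 also: inhibitors block probe labeling of enzyme so polarization drops; 0% = enzyme with DMSO and 100% = wells lacking PAFAH2 protein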)). Details: recombinant PAFAH2, FP-rhodamine activity probe, at 3.39 µM, stronger effect = higher value.

| SMILES | inhibition |
| --- | --- |
| Cc1cc(C)c(C#N)c(Nc2cccc(Br)c2)n1 | -4.25% (inactive) |
| CCOc1ccc(C(=O)Nc2cccc(SC)c2)cc1 | -11.9% (inactive) |
| Cc1cc(=O)n(C)c(=O)n1CCCNc1ccccc1 | -0.72% (inactive) |
| NS(=O)(=O)c1cccc(NC(=O)COC(=O)/C=C/c2ccco2)c1 | 26.1% (inactive) |
| CC(C)NS(=O)(=O)c1ccc(OCC(=O)NC2CCCCCC2)cc1 | 5.5% (inactive) |
| COc1cc(C(=O)OCC(=O)NC23CC4CC(CC(C4)C2)C3)cc(OC)c1OC | 77.8% (active) |
| CCc1ccc(C(=O)OCC(=O)NCC(F)(F)F)cc1 | 73.5% (active) |
| O=C(NCc1ccco1)/C(=C/c1cccc([N+](=O)[O-])c1)NC(=O)c1ccco1 | -0.82% (inactive) |
| Cc1ccc(/C=C/C(=O)OCC(=O)NCc2ccc(Cl)cc2)o1 | 53% (active) |
| O=C(NC1CCCCC1)n1c(=O)oc2cc(S(=O)(=O)N3CCCCC3)ccc21 | -3.36% (inactive) |
| O=C(O)/C=C/c1ccc(S(=O)(=O)N2CCCCCC2)cc1 | 0.61% (inactive) |
| O=C(COc1ccc(Cl)cc1)Nc1ccccc1CO | 0.9% (inactive) |
| FC(F)(F)c1nc(-c2ccccc2)ncc1-c1nnnn1-c1ccccc1 | 10.3% (inactive) |
| COc1ccc(NS(=O)(=O)c2cc(NC(=O)C3CCCCC3)ccc2N2CCOCC2)cc1 | 0.82% (inactive) |
| Cc1ccc(NS(=O)(=O)c2cn(C)c(=O)n(C)c2=O)c(C)c1 | 1.4% (inactive) |
| Cc1ccc(OCC(=O)N2CCN(S(=O)(=O)c3ccc(Cl)s3)CC2)cc1C | 6.03% (inactive) |
| Cc1ccc2c(c1)N(CC(=O)NCC1CCCO1)C(=O)CO2 (configuration not stated) | 3.2% (inactive) |
| O=C(NNc1nc(N2CCCC2)nc(N2CCCC2)n1)c1ccccc1 | 8.18% (inactive) |
| O=C(CCN1CCN(C/C=C/c2ccccc2)CC1)Nc1cccc(F)c1 | -0.13% (inactive) |
| Cn1c(Cn2nnc3ccccc32)nnc1SCC(=O)c1ccccc1F | -0.21% (inactive) |
| Cc1cccc(NS(=O)(=O)c2ccc(C(=O)NCC(C)(C)N3CCOCC3)cc2)c1C | -5.69% (inactive) |
| CN(Cc1ccccc1)C(=O)C(=O)c1cn(CC(=O)N2CCCC2)c2ccccc12 | 5.94% (inactive) |
| O=[N+]([O-])c1ccc(Oc2ccc(F)cc2Br)c2ccncc12 | -2.87% (inactive) |

| SMILES | inhibition |
| --- | --- |
| O=C(COC(=O)c1ccccc1)c1ccc2c(c1)OCCO2 | 2.41% (inactive) |
| NC(=O)CSc1nnc(NC(=O)c2ccc3ccccc3c2)s1 | 1.32% (inactive) |
| O=C(CNC(=O)c1ccco1)OCC(=O)c1ccccc1 | 4.2% (inactive) |
| O=C(COC(=O)c1cc([N+](=O)[O-])ccc1NCc1ccccc1)NC1CCCCC1 | 9.35% (inactive) |
| O=C1N(c2ccccc2)C(=Nc2ccccc2)SC12CC2 | -1.71% (inactive) |
| O=C(Oc1cccc(C(=S)N2CCOCC2)c1)c1cccc(Cl)c1 | 5.91% (inactive) |
| CCOc1ccccc1NC(=O)CCc1nnc2ccc(NCc3ccco3)nn12 | 3.78% (inactive) |
| O=C(COC(=O)c1c(Cl)cccc1Cl)Nc1cccc(S(=O)(=O)NC2=NCCCCC2)c1 | 8.12% (inactive) |
| Cn1c2c(c(=O)n(C)c1=O)CN(Cc1ccco1)CN2 | -2.71% (inactive) |
| CC(=O)c1nn(-c2ccc(C)cc2)cc1C(=O)c1cccc(Br)c1 | 1.51% (inactive) |
| COc1ccccc1N1CC(O)=C(c2nc3ccccc3s2)C1=N | 33.6% (active) |
| CCCCCN1CC(O)=C(c2ccccc2)C1=N | -3.01% (inactive) |
| CC(C)(C)NC(=O)CSc1nnc(NC(=O)CCc2ccccc2)s1 | 0.99% (inactive) |
| COC(=O)C1=C(C)NC(=S)NC1c1ccc(OCC(=O)N2CC(C)OC(C)C2)c(OC)c1 (configuration not stated) | -0.58% (inactive) |
| CCOc1ccccc1NC(=O)C1CCCN(C(=O)Nc2ccccc2)C1 (configuration not stated) | 8.64% (inactive) |
| C=C1c2c(Cl)ccc(O)c2C(O)=C2C(=O)[C@]3(O)C(O)=C(C(N)=O)C(=O)[C@@H](N(C)C)[C@@H]3[C@@H](O)C12 (some centres not stated) | 42% (active) |
| COCCNC(=O)CN1C(=O)CSc2ncccc21 | 3.18% (inactive) |
| O=C(COC(=O)CNS(=O)(=O)c1ccccc1)NC12CC3CC(CC(C3)C1)C2 | 1.43% (inactive) |
| COc1ccc(C(=O)NCC(=O)N/N=C/c2ccc([N+](=O)[O-])o2)cc1OC | 0.4% (inactive) |
| Cc1ccc2c(c1)C1CN(C)CCC1N2C(=O)c1ccccc1NS(=O)(=O)c1ccc(F)cc1C (configuration not stated) | 41.1% (active) |
| Cc1ccc(NC(=O)CN(C)S(=O)(=O)c2cnc[nH]2)cc1C | 4.95% (inactive) |
| O=C(COC(=O)COc1ccccc1F)Nc1cccc(S(=O)(=O)N2CCCCC2)c1 | -7.67% (inactive) |
| NC(=O)COC(=O)c1cc(S(=O)(=O)N2CCN(c3ccccc3)CC2)ccc1Cl | 5.41% (inactive) |

| SMILES | inhibition |
| --- | --- |
| Cc1c2cn[nH]c(=O)c2c(C)n1Cc1ccc(F)cc1 | -4.15% (inactive) |
| C=CCOc1ccc(/C=C/C(=O)OCC(=O)NCC2CCCO2)cc1 (configuration not stated) | 29.2% (inactive) |
| CC(=O)c1cccc(OCC(=O)OCC(=O)Nc2cc(S(=O)(=O)N3CCCCC3)ccc2C)c1 | 1.56% (inactive) |
| O=C(ON=C1CCN(S(=O)(=O)c2ccccc2)CC1)c1ccc(Cl)cc1 | 86.6% (active) |
| COc1ccc(NC(=O)COC(=O)c2ccc(NS(=O)(=O)/C=C/c3ccccc3)cc2)cc1 | 75.8% (active) |
| O=C(COC(=O)[C@H](Cc1ccccc1)NC(=O)c1cccs1)Nc1cc(F)ccc1F | 4.42% (inactive) |
| C/C(=N/Nc1nc(-c2ccccc2)c(CC(=O)O)s1)c1ccccc1 | 0.51% (inactive) |
| Cc1nnsc1C(=O)NCc1c(F)cccc1Cl | 2.19% (inactive) |
| O=C(CCNC(=O)c1ccc(Cl)cc1)NC1CCCc2ccccc21 (configuration not stated) | 0.23% (inactive) |
| COc1ccc(COC(=O)c2ccc(Cl)c(S(=O)(=O)N3CCOCC3)c2)cc1F | 8% (inactive) |
| COc1ccc(C(=O)COC(=O)c2ccc([N+](=O)[O-])s2)cc1OC | 18.3% (inactive) |
| CCn1c(/C=N/NC(=O)c2ccc(OC)cc2)nc2ccccc21 | 41.7% (active) |
| O=C(O)CC(c1ccccc1F)N1Cc2ccccc2C1=O (configuration not stated) | 3.09% (inactive) |
| CC(C)c1nnc(NC(=O)COC(=O)/C=C/c2ccc([N+](=O)[O-])cc2)s1 | -1.12% (inactive) |
| CCOc1ccc(NC(=O)c2ccc(NC(=O)COC(=O)c3ccc(NC(=O)CC#N)cc3)cc2)cc1 | -53.2% (inactive) |
| O=C(COC(=O)c1ccc2c(c1)OCCO2)NCc1ccccc1 | 51.5% (active) |
| COC(=O)Nc1nc2ccc(Sc3ccccc3)cc2[nH]1 | -5.35% (inactive) |
| CCN(CC)S(=O)(=O)c1ccc2nc(CSc3nnnn3-c3ccc(O)cc3)[nH]c2c1 | -3.11% (inactive) |
| Cn1cccc1C(=O)OCC(=O)NCCc1ccccc1 | 12.9% (inactive) |
| CC(C)(C)c1csc(NC2=NS(=O)(=O)c3ccccc32)n1 | 36.9% (active) |
| COc1ccc(N(C(=O)c2cccnc2)S(=O)(=O)c2ccc(OC)c(OC)c2)cc1 | -3.27% (inactive) |
| COc1ccc(CNC(=O)[C@@H]2CC=C[C@@H]3CCN(C4CC4)C(=O)[C@@H]32)cc1 | -6.96% (inactive) |
| CC(=O)NS(=O)(=O)c1ccccc1 | -3.11% (inactive) |

| SMILES | inhibition |
| --- | --- |
| CC1=NNC(=O)C1Cc1c(Cl)cccc1Cl (configuration not stated) | 5.21% (inactive) |
| CC1=C(C)CC(C(=O)NNC(=O)c2ccccc2O)C(C(=O)O)C1 (configuration not stated) | -2.13% (inactive) |
| O=C(CSc1nnc(COc2ccc(Cl)cc2)n1Cc1ccco1)N1CCNC1=O | 6.03% (inactive) |
| CS(=O)(=O)c1ccc(C(=O)OCC(=O)NNC(=O)COc2ccc(Cl)cc2)cc1 | 1.43% (inactive) |
| Cc1cc(C)cc(C(=O)NC(=S)Nc2ccc3[nH]c(=O)[nH]c3c2)c1 | -14% (inactive) |
| CCc1ccc(C(=O)OCC(=O)Nc2cccc(S(=O)(=O)NC3=NCCCCC3)c2)cc1 | 52.3% (active) |
| O=C(C1CCN(S(=O)(=O)Cc2ccccc2)CC1)N1CCCc2ccccc21 | -7.5% (inactive) |
| Cc1cc(=O)oc2c(C)c(OCC(=O)NCCN3CCOCC3)ccc12 | -1.89% (inactive) |
| COc1ccc(OC)c(/C=C/C(=O)OCC(=O)Nc2ccc3c(c2)OCCO3)c1 | 43.7% (active) |
| CCCCNC(=O)N(O)C1N(/N=C/c2ccccc2O)C(=S)SC1(C)C (configuration not stated) | 12% (inactive) |
| O=C(CN1C(=O)NC2(CCOc3ccccc32)C1=O)NCc1ccc(F)cc1 (configuration not stated) | -2.58% (inactive) |
| CC(=O)Nc1ccc(NC(=O)COC(=O)c2ccccc2C(=O)c2ccccc2)cc1 | 32.1% (active) |
| O=C(/C=C/c1ccc([N+](=O)[O-])o1)NNC(=O)c1ccc(F)cc1 | 39.5% (active) |
| Cc1cnc(C)c(N2CCN(C(=O)C3CCC(=O)N(CCc4cccc(F)c4)C3)CC2)n1 (configuration not stated) | 6.98% (inactive) |
| CC(C)Nc1nnc(SC(C)C(=O)N(C)C2CCCCC2)s1 (configuration not stated) | 9.89% (inactive) |
| CC(=O)Nc1ccc(S(=O)(=O)NC(C)C(=O)OCC(=O)NC2CCCC2)cc1 (configuration not stated) | -5.65% (inactive) |
| O=C(COC(=O)c1ccc(Cl)nc1)NCc1cccs1 | 5.5% (inactive) |
| Cc1ccc2c(c1)C1CN(C)CCC1N2C(=S)Nc1ccc(Cl)cc1Cl (configuration not stated) | 8.44% (inactive) |
| COc1ccc(/C=C/C(=O)OCC(=O)NC2CCCCCC2)cc1OC | 87.4% (active) |
| CC1(C)CC(O)C(CCC(O)c2ccccc2)C(C)(C)N1 (configuration not stated) | 4.72% (inactive) |
| CC(=O)Oc1ccc(-c2nc3c(C)cccc3c(=O)o2)cc1 | 40.7% (active) |
| CN(C)S(=O)(=O)c1ccc(NC(=O)COC(=O)c2n[nH]c3ccccc23)cc1 | -1.53% (inactive) |
| Nc1c(C(=O)OCC(=O)Nc2ccc(OC(F)F)cc2)[nH]c(=O)[nH]c1=O | 5.59% (inactive) |
